Data on 5 molecules can be found in PubChem BioAssay.

Structures are written as SMILES. Activity calls are given as the source filed them.

Assay [1] in a line: small molecules captured by biotinylated probe aFSTL3 – biochemical, small-molecule microarray, fluorescence 635/667, stem cell growth factor project, primary screen (AID 1064).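 Note: measures binding of the biotinylated anti-FSTL3 antibody to printed compounds.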 As to conditions: higher = more signal.
Assay [2] in a line: binders from COS7 lysate, DM2A8 probe, primary screen, torsin A project, cell lysate, small-molecule microarray, fluorescence 635/667 (AID 1065). As to conditions: higher = more signal, COS7 lysate expressing mutant human TOR1A.
Assay [3] is described as follows: small molecules captured by biotinylated probe aFGF2 – biochemical, small-molecule microarray, fluorescence 635/667, stem cell growth factor project, primary screen (AID 1067).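 Note: measures binding of biotinylated aFGF2 protein to printed compounds on slides; z-score merges feature fluorescence and signal-to-noise across triplicate slides.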 As to conditions: higher = more signal.
Assay [4] can be described thus: small molecules captured by biotinylated probe aFGF10 – biochemical, small-molecule microarray, fluorescence 635/667, stem cell growth factor project, primary screen (AID 1071).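 Note: score merges 667 nm spot intensity and signal to noise from triplicate slides.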 As to conditions: higher = more signal.
The target in assay [5] is Neurogenic locus notch homolog protein 2 (Homo sapiens) (UniProt Q04721). Nature of the assay: small molecules binding Notch2 protein – biochemical, small-molecule microarray, 635 nm fluorescence, stem cell growth factors, primary screen (AID 1073). As to conditions: higher = more signal.
For assay [6], the target named is Pro-neuregulin-1, membrane-bound isoform (Homo sapiens) (UniProt Q02297). Nature of the assay: small molecules binding neuregulin-1 protein – biochemical, small-molecule microarray, fluorescence 635/667, psychiatric disease protein project, primary screen (AID 1075).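 Note: score combines 667 nm spot fluorescence with signal to noise.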 As to conditions: NRG1 binding, 635 nm fluorescence, higher = more signal.
Assay [7] concerns Neuregulin-1 EGF-like domain. Briefly: small molecules binding NRG1 EGF domain – biochemical, small-molecule microarray, 635 nm fluorescence, primary screen (AID 1081).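 Note: binding of the protein to compounds printed on small-molecule microarray slides.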 As to conditions: higher = more signal.
Assay [8] in a line: FRG1 expression reporter modulators in myotubes – cell-based, C2C12 myotubes, firefly/Renilla luciferase, luminescence, FRG1 inhibition for FSHD, primary screen (AID 1084). As to conditions: FRG1 promoter luciferase, higher = more signal, called active from +8 up or from −8 down.
The nature of assay [9]: small molecules captured by biotinylated probe aFST – biochemical, small-molecule microarray, fluorescence 635/667, stem cell growth factor project, primary screen (AID 1086).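 Note: score merges 667 nm fluorescence with signal-to-noise of each printed compound spot.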 As to conditions: higher = more signal.
Assay [10] is described as follows: binders of probe aHhip on microarray, primary screen, stem cell growth factor project, biochemical, small-molecule microarray, fluorescence 635/667 (AID 1087).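 Note: score merges spot fluorescence at 667nm with spot signal to noise ratio.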 As to conditions: higher = more signal.
Assay [11] has as its system PRMT1 (protein arginine N-methyltransferase 1). Briefly: small molecules binding arginine methyltransferase PRMT1 – biochemical, small-molecule microarray, 635 nm fluorescence, primary screen (AID 1088).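 Note: binding of Prmt1 protein to compounds spotted on small-molecule microarray slides.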 As to conditions: higher = more signal.
Assay [12] can be described thus: growth effects on S. cerevisiae YJM789 – YJM789 clinical isolate, OD600, 24 h, basal, primary screen (AID 1089).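 Note: growth of clinical yeast isolate S. cerevisiae YJM 789 seeded 1000 cells per well; test concentration not given here.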 As to conditions: higher = more signal, called active from +8 up or from −8 down.
Assay [13] can be described thus: S. pombe growth modifiers, basal conditions – strain 972, OD600, 24 h, no modulator, primary screen (AID 1090).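 Note: basal condition with compound alone and no growth modifier present; test concentration not given here.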 As to conditions: S. pombe 972 growth, higher = more signal, called active from +8 up or from −8 down.
Assay [14] in a line: budding yeast growth modifiers under rapamycin – strain BY4716, OD600, 96 h, primary screen (AID 1091). Note: test concentration not given here. As to conditions: S. cerevisiae BY4716 + rapamycin, higher = more signal, called active from +8 up or from −8 down.
The target in assay [15] is Torsin-1A-interacting protein 2 (Homo sapiens) (UniProt Q8NFQ8). Nature of the assay: small molecules binding lysate-expressed LULL1 – cell lysate, human LULL1 lysate, 635/667 nm fluorescence, primary screen (AID 1092).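 Note: probe is lysate of COS7 cells overexpressing human LULL1; score merges per-feature 667 nm fluorescence with signal-to-noise.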 As to conditions: small-molecule microarray, hLULL1 lysate binding, 635 nm fluorescence; higher = more signal.
A short description of assay [16]: optical density change of DRC41 E. coli – strain DRC41, OD650, 24 h, E. coli filamentation project, primary screen (AID 1093).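 Note: MC1000 strain lacking acrAB efflux and sulA so SOS filamentation is blocked; test concentration not given here.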 As to conditions: E. coli DRC41 growth, higher = more signal, called active from +8 up or from −8 down.
The nature of assay [17]: probe aLefty2 binding to arrayed compounds – biochemical, biotinylated probe, 635/667 nm fluorescence, primary screen (AID 1094).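 Note: score merges spot fluorescence near 667 nm with spot signal-to-noise ratio.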 As to conditions: small-molecule microarray, higher = more signal.
In assay [18] the test system is Noggin (protein binding on small-molecule microarray). Nature of the assay: small molecules binding Noggin protein – biochemical, 635/667 nm fluorescence, primary screen (AID 1095).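 Note: score merges 667 nm feature fluorescence with signal to noise over triplicate slides.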 As to conditions: 635 nm fluorescence, higher = more signal.
Assay [19] concerns the target Neurogenic locus notch homolog protein 3 (Homo sapiens) (UniProt Q9UM47). Nature of the assay: small molecules binding NOTCH3 protein – biochemical, 635/667 nm fluorescence, primary screen (AID 1096). As to conditions: small-molecule microarray, 635 nm fluorescence, higher = more signal.
A short description of assay [20]: probe aEGFR binding to arrayed compounds – biochemical, biotinylated probe, 635/667 nm fluorescence, primary screen (AID 1097).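 Note: probe is a biotinylated anti-EGFR antibody binding compounds printed on slides; score combines fluorescence near 667 nm and signal to noise of each spot.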 As to conditions: small-molecule microarray, higher = more signal.

Sequence of Pro-neuregulin-1, membrane-bound isoform (Homo sapiens) (Q02297 whole entry, looked up, the tested form may be a part, canonical isoform): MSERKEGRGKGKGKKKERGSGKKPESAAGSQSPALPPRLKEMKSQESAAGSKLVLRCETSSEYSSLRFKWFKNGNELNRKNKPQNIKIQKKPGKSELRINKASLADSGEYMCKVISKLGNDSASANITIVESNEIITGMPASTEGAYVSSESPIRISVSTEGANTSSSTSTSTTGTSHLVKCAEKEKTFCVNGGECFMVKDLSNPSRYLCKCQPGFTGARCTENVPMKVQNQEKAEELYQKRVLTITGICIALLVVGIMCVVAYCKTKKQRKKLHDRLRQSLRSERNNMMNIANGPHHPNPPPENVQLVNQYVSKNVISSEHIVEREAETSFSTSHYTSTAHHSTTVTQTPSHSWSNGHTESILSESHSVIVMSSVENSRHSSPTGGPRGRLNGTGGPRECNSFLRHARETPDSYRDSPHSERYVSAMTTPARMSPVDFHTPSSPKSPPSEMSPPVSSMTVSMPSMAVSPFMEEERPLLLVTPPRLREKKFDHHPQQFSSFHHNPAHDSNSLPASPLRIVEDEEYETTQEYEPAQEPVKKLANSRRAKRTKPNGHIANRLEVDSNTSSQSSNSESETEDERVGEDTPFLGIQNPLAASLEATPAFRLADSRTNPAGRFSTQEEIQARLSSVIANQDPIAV
Sequence of Neurogenic locus notch homolog protein 3 (Homo sapiens) (Q9UM47 whole entry, looked up): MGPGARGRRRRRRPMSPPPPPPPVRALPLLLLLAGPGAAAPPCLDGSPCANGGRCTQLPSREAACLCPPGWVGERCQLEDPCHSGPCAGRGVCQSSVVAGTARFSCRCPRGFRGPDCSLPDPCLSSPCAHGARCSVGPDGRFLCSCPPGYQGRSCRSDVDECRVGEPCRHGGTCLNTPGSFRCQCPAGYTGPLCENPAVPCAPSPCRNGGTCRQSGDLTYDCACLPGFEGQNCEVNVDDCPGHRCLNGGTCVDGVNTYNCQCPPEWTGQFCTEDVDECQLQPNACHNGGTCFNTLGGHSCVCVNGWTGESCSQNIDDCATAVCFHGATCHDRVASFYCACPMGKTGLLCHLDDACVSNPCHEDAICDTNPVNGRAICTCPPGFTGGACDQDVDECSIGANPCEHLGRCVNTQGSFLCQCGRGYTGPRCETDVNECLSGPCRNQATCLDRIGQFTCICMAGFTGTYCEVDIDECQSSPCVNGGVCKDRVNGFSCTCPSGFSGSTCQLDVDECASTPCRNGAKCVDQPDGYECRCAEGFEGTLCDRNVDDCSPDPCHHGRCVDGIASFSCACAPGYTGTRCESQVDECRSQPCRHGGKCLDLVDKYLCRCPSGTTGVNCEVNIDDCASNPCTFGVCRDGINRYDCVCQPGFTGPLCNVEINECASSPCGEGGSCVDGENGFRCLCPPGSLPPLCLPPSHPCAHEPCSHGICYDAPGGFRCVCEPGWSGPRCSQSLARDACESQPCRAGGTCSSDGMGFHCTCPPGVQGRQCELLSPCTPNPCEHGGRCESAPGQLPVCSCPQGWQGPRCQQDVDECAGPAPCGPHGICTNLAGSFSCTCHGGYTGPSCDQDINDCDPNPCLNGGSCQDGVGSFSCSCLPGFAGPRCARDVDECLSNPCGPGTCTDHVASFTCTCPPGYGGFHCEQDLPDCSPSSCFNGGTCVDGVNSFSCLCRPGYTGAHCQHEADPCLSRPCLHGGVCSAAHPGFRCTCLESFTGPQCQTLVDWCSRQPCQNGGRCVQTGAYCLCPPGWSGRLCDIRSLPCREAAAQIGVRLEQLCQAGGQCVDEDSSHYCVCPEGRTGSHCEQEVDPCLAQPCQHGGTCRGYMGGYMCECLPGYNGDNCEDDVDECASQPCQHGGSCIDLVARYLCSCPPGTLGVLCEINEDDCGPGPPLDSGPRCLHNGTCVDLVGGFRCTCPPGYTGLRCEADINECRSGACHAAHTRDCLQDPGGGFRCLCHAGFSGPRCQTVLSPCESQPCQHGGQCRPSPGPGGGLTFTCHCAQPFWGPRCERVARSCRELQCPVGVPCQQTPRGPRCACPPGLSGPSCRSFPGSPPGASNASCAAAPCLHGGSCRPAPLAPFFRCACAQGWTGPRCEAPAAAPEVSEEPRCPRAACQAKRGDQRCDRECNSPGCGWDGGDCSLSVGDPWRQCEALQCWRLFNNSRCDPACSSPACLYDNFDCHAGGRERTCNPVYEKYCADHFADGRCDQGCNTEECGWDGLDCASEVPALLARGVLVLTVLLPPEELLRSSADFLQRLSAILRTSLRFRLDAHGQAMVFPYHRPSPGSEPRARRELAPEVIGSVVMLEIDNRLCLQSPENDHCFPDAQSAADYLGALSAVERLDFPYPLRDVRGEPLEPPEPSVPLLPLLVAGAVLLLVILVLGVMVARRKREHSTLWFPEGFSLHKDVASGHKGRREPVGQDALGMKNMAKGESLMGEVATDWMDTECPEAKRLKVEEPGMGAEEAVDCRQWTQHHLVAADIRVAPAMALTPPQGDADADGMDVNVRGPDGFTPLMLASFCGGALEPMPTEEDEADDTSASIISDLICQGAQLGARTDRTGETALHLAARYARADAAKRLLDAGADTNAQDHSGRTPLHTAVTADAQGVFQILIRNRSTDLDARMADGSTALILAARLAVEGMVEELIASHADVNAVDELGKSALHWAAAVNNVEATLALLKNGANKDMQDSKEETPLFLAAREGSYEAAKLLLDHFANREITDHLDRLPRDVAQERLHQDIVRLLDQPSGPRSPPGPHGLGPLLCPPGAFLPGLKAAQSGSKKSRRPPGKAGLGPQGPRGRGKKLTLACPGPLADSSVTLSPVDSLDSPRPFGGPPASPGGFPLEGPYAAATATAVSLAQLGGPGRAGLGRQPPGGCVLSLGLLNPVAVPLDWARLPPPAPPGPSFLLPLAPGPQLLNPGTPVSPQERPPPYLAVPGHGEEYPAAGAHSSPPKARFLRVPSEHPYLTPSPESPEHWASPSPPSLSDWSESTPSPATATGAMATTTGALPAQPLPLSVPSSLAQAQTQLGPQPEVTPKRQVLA
Sequence of Torsin-1A-interacting protein 2 (Homo sapiens) (Q8NFQ8 whole entry, looked up): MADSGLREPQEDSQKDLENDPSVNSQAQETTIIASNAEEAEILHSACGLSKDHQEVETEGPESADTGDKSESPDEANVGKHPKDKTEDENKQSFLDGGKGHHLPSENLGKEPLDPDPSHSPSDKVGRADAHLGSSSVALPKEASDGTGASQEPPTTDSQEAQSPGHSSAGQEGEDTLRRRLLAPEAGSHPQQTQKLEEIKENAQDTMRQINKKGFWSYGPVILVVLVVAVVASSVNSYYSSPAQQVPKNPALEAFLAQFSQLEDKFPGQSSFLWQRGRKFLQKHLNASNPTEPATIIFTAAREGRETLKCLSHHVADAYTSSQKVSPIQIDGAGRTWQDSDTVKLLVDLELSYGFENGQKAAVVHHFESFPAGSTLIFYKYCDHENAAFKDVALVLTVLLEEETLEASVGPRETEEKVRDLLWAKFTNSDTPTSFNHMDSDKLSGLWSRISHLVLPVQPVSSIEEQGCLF

In the case of `C[C@]1(C(=O)NCCN2CCOCC2)c2ccccc2C(=O)N(Cc2ccc(OC(F)(F)F)cc2)[C@H]1c1ccc(CO)cc1`, the composite z-score in assay [1] was 0.0198; in assay [2], 0.317; in assay [3], -0.146; in assay [4], -0.735; in assay [5], -0.375; in assay [6], 2.05. The composite z-score is 1.02 in [7]; 0.045 in [9]; -0.236 in assay [10]; 0.562 in [11]; 1.82 in assay [15]; -0.0823 in assay [17]. The composite z-score in assay [18] was 0.557; in assay [19], 0.164; in [20], -0.213. In addition, the z-score in assay [8] was -2.39 (inactive); in [12], -0.15 (inactive); in [13], -0.859 (inactive); in assay [14] it was -0.854 (inactive); in [16] it was 0.365 (inactive).
For the molecule `CN(C)C(=O)[C@]1(CCC(=O)OC(C)(C)C)N=C(c2ccc(OCCCO)cc2)O[C@@H]1c1ccccc1`, the composite z-score is -0.175 in assay [1]; 0.527 in assay [2]; -0.016 in [3]; 0.776 in assay [4]; 1.3 in [5]; 1.91 in assay [6]. The composite z-score was 1.4 in [7]; 0.268 in assay [9]; -0.0645 in assay [10]; 0.637 in [11]; 3.56 in assay [15]; 0.0601 in assay [17]. The composite z-score in assay [18] was -0.674; in assay [19], -0.301; in [20], 0.625. Moreover, the z-score is 0.788 (inactive) in [8]; 0.182 (inactive) in assay [12]; -0.993 (inactive) in [13]; -0.273 (inactive) in [14]; 1.27 (inactive) in [16].
Consider `COc1ccc(CCNC(=O)[C@@]2(Sc3ccc(C)cc3)CC(=O)N(Cc3cc(C(F)(F)F)cc(C(F)(F)F)c3)[C@@H]2c2ccc(CO)cc2I)cc1`, for which the composite z-score is 0.332 in assay [1]; -0.671 in assay [2]; -0.0894 in assay [3]; -0.0189 in [4]; -0.632 in [5]; 0.899 in assay [6]. Besides, the composite z-score in assay [7] is 1.07; in assay [9], 0.582; in [10], -0.271; in assay [11], 1.46; in [15] it was 1.94; in [17], -0.0208. For the same molecule, the composite z-score in [18] is -0.299; in [19], -0.0768; in assay [20], -0.24. Moreover, the z-score in assay [8] was 0.214 (inactive); in assay [12] it was -2.62 (inactive); in assay [13] it was -3.09 (inactive); in assay [14], 2.1 (inactive); in assay [16] it was 0.152 (inactive).
As for `CCCCC(=C=CC[C@@H](O)c1ccc(OCCO)cc1)C[C@@H](O)COCc1ccccc1`, the composite z-score in assay [1] was -0.111; in assay [2] it was 1.09; in [3] it was -0.0783; in assay [4], 0.114; in assay [5] it was -1.11; in assay [6], -0.376. In addition, the composite z-score is -0.0622 in assay [7]; 0.101 in assay [9]; 0.0743 in [10]; 0.989 in assay [11]; 0.146 in [15]; -0.166 in assay [17]. Further, the composite z-score in assay [18] is 1.14; in [19], -0.198; in assay [20], -0.18. The z-score in [8] is -2.2 (inactive); in assay [12], -1.24 (inactive); in [13], -2.39 (inactive); in assay [14], -1.07 (inactive); in [16], 1.69 (inactive).
As to `CC(C)NC(=O)[C@@]1(C)c2ccccc2C(=O)N(C(C)C)[C@H]1c1ccc(CO)cc1`, the composite z-score in assay [1] was -0.0225; in assay [2], -0.953; in [3], -0.153; in assay [4] it was -0.564; in [5], -0.792; in [6] it was 0.493. The composite z-score in [7] was -0.643; in [9], -0.242; in [10] it was -0.252; in assay [11], 1.45; in assay [15], 3.47; in assay [17], -0.0466. The figures for the composite z-score in [18], in assay [19] and in assay [20] were -0.781, 0.165 and -0.227, respectively. For the same molecule, the z-score in [8] was -0.639 (inactive); in assay [12] it was -0.501 (inactive); in assay [13] it was -1.63 (inactive); in [14], -0.471 (inactive); in assay [16], -0.297 (inactive).
